The nature of this assay: P. aeruginosa growth delay with metal chelator, dose response, OD600, EDDHA, ATCC 15692, cherry-pick, set 2 (AID 624058). Particulars: P. aeruginosa ATCC 15692 with EDDHA, OD600, 24-30 h; series mostly up to 50 µM.

Results filed as inconclusive are left out. Calls of active or inactive are those of the source. How the calls were made is not given here.

In the case of `O=[N+]([O-])c1ccc(N2CCCCC2)nc1`, the outcome was inactive.

For the molecule `CCOC(=O)N1CCN(c2ccc(Cl)cc2)CC1`, the molecule was called inactive.

For the molecule `N#Cc1cc(-c2ccccc2)cnc1Cl`, the outcome was inactive.

For `CCOc1ccc(-n2cccc2C=O)cc1`, the molecule was classed as inactive.

Turning to `Cn1cccc1C(C#N)c1cccc(F)c1C#N` (centres undefined), the molecule was classed as inactive.

For the molecule `CCCNS(=O)(=O)c1ccc(OC)c(Cl)c1Cl`, the call was inactive.

Regarding `CCOC(=O)/C=C(\C)Sc1cc(=O)oc2ccccc12`, the result was inactive.

With `O=[N+]([O-])c1ccc(N2CCCC2)nc1`, the molecule was called inactive.

`COc1ccccc1C(C#N)c1cccc(Cl)n1` (centres undefined): the molecule was called inactive.

For `Cc1ccc(S(=O)c2ccc(C)cc2)cc1`, the molecule was called inactive.

With `N#C/C(=C/c1ccco1)c1nc2ccccc2s1`, the outcome was inactive.

For the molecule `O=C1C2C(C(=O)N1Cc1ccco1)C1C=CC2C12CC2` (centres undefined), the outcome was inactive.

Consider `O=CN(c1ccccc1)c1ccc2ccccc2c1`, for which the outcome was inactive.

For `CCOC(=O)c1ccc(-c2ccc(CO)o2)cc1`, the outcome was inactive.

The values are drawn from PubChem BioAssay AID624058 (Broad Institute, 2012).
